MCF10A rereplic: DNA re-replication induction in MCF 10a cells | MCF 10A DNA re-replication, Hoechst nuclear intensity, 48 h | Potency, µM (series often up to 46.1 µM), for the others: at the highest dose activity, positive = re-replication, hits mostly activators | hit rate 2.9% among 350,000; further: % of control where 0% means no effect; nearly all actives have a fitted effect of over 50% in size
HT1080-NT tox: kills 2HG-producing HT-1080-NT fibrosarcoma cells; hit rate 1.6% among 360,000; Potency, µM (series often up to 46.1 µM), for inactives: at the highest dose activity, negative = less viability, actives largely listed as cytotoxic; HT-1080-NT fibrosarcoma viability, CellTiter-Glo ATP luminescence, 48 h;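 further: NT is the 2HG producing partner of a matched IDH1 knockdown line; 0% = DMSO-treated cells and -100% = media-only wells without cells; nearly all actives have a fitted effect of over 55% in size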
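Toxicity toward the 2HG-producing NT line was scored as %Activity, normalised to DMSO and no-cell wells, from CellTiter-Glo luminescence after 48 hours' treatment.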
KB-3-1 tox: kills parental KB-3-1 adenocarcinoma cells. KB-3-1 viability, CellTiter-Glo ATP luminescence, 72 h. Potency, µM (series often up to 46.1 µM), usual class: cytotoxic. hit rate 1.4% among 400,000; further: on the % scale 0 is the no-effect control and ±100 the full control effect; nearly all actives have a fitted effect of over 60% in size
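Cytotoxicity measured as CellTiter-Glo luminescence after 72 h at 37 C. Compound titrations were pinned onto drug-naive KB-3-1 parental adenocarcinoma cells grown in DMEM with 10% FBS, and normalized data fitted to concentration-response curves.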
SW480 rereplic: inducers of DNA re-replication in SW480 colon cancer cells. SW480 DNA re-replication, Hoechst DNA content imaging, 48 h. AID 624297. Potency, µM (doses to about 46.1 µM), inactives show at the highest dose re-replication activation, actives largely listed as activators. hit rate 1.8% among 340,000; further: % of control where 0% means no effect; nearly all actives have a fitted effect of over 55% in size
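DNA re-replication was detected as more nuclei of elevated Hoechst intensity after 48 hr exposure to compound (23 nL pinned per well of 250 cells).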
HT1080 IDH1KD tx: toxicity to HT-1080 IDH1 knockdown cells (counter line) | hit rate 2% among 360,000 | Potency, µM (top dose mostly 46.1 µM), inactives show at the top dose activity, negative = toxicity, usual class: cytotoxic | HT-1080 IDH1 knockdown viability, ATP luminescence, 48 h | AID 686971;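 further: 0% = DMSO wells and -100% = cell-free medium wells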
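In this qHTS, HT-1080 cells depleted of IDH1 are exposed for 48 h at 37 °C to compound titrations. Toxicity is scored from CellTiter-Glo luminescence, with DMSO as full viability and medium alone as none.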
KB-V1 cytotox: KB-V1 MDR subline cytotoxicity. KB-V1 MDR cells viability, CellTiter-Glo, 72 h. Potency, µM (top dose mostly 46.1 µM), usual class: cytotoxic. hit rate 3.4% among 400,000. AID 1347076; further: on the % scale 0 is the no-effect control and ±100 the full control effect; nearly all actives have a fitted effect of over 60% in size
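Cells of the MDR subline KB-V1 are plated, dosed with compound at multiple concentrations, and incubated 72 h at 37 degrees C; CellTiter-Glo is then added and luminescence read after 10 min.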
Numbers without * were called inactive. Compounds with a hit are over-represented: about 8% of the library has one in this group of screens. The call rests on the fitted dose curve; in most records, active means well fitted curve in the direction sought with a large enough effect; inconclusive means small, poorly fitted or top-dose-only effect, or another doubt; inactive means no such curve, though single readings can be large; an effect the other way counts as inactive or inconclusive. Potency means the concentration at half of the fitted maximal effect.

For O=C1N=c2ccccc2=C1c1sc(=S)n(Cc2ccccc2Cl)c1O the results were MCF10A rereplic 1%, HT1080-NT tox 12%, KB-3-1 tox inconclusive, SW480 rereplic 16µM*, HT1080 IDH1KD tx 4% and KB-V1 cytotox inconclusive.
CSc1ccc(S(=O)(=O)Nc2ccc3c(c2)NC(=O)CC3)cc1 was read as MCF10A rereplic 24%, HT1080-NT tox -28%, KB-3-1 tox inactive, SW480 rereplic 3%, HT1080 IDH1KD tx 16µM* and KB-V1 cytotox inactive.
Screening CCC(NC(=O)c1cccc(Cn2cc([N+](=O)[O-])cn2)c1)c1ccc(C(C)C)cc1 (configuration not stated) returned MCF10A rereplic 26%, HT1080-NT tox -20%, KB-3-1 tox inconclusive, SW480 rereplic 20%, HT1080 IDH1KD tx inconclusive and KB-V1 cytotox 7.3µM*.
Screening CCc1ccccc1N1CC(C(=O)N2Cc3ccccc3CC2C(N)=O)CC1=O (configuration not stated) returned MCF10A rereplic -2%, HT1080-NT tox 5%, KB-3-1 tox inactive, SW480 rereplic -6%, HT1080 IDH1KD tx 15% and KB-V1 cytotox inactive.
CC(C)(C)c1ccc(OCC(=O)Nc2ccncc2)c(Br)c1 was read as MCF10A rereplic 15µM*, HT1080-NT tox -28%, KB-3-1 tox inconclusive, SW480 rereplic -2%, HT1080 IDH1KD tx -26% and KB-V1 cytotox inconclusive.
Screening c1csc(Cn2c(-c3cccs3)nc3ccccc32)c1 returned MCF10A rereplic 26%, HT1080-NT tox 1%, KB-3-1 tox inconclusive, SW480 rereplic 11%, HT1080 IDH1KD tx -11% and KB-V1 cytotox 21µM*.
Screening O=C(Nc1ccccn1)C1CCN(S(=O)(=O)c2ccc3c(c2)OCCCO3)CC1 returned MCF10A rereplic 3%, HT1080-NT tox -7%, KB-3-1 tox inactive, SW480 rereplic 1%, HT1080 IDH1KD tx -4% and KB-V1 cytotox inactive.
For FC(F)(F)c1cnc(N2CCN(C(=S)NCc3ccccc3)CC2)c(Cl)c1 the results were MCF10A rereplic inconclusive, HT1080-NT tox -33%, KB-3-1 tox inconclusive, SW480 rereplic inconclusive, HT1080 IDH1KD tx inconclusive and KB-V1 cytotox inactive.
Screening CN(C)c1ccc(CC(=O)N2CCCC(c3cc(C(=O)Nc4ccc(C(C)(C)C)cc4)no3)C2)cc1 (configuration not stated) returned HT1080-NT tox -17%, KB-3-1 tox inactive, HT1080 IDH1KD tx 10µM* and KB-V1 cytotox inactive.
For C=CC[C@@H](CC(=O)N(CCO)Cc1ccccc1)C(=O)N[C@@H](COC(=O)[C@@H](CC=C)CC(=O)OC(C)(C)C)Cc1c[nH]c2ccccc12 the results were MCF10A rereplic inconclusive, HT1080-NT tox inconclusive, KB-3-1 tox inconclusive, SW480 rereplic 3%, HT1080 IDH1KD tx inconclusive and KB-V1 cytotox inactive.
CCCCCCCN1CCC(=O)N([C@H](CO)c2ccccc2)CC1 was read as MCF10A rereplic -18%, HT1080-NT tox 8%, KB-3-1 tox inactive, SW480 rereplic -9%, HT1080 IDH1KD tx 18% and KB-V1 cytotox inactive.
`Cc1ccc(Cc2c(-c3ccco3)nc3c4ccccc4ccn23)cc1` gave HT1080-NT tox 23µM*, KB-3-1 tox inactive, HT1080 IDH1KD tx 21µM* and KB-V1 cytotox inconclusive.
